Results published in PubChem BioAssay (NCATS).
A number with no mark means an inactive call. Inconclusive results are not listed. Where a call stands in place of a potency, no number is given. The source made the active and inactive calls. Unless noted, calls follow the shape of the dose curve; as a rule, active = well fitted curve in the direction sought with a large enough effect; inconclusive = small, poorly fitted or top-dose-only effect, or another doubt; inactive = no such curve, though single readings can be large; an effect the other way counts as inactive or inconclusive.

Columns and labels:
[1] = target: Lysosomal acid glucosylceramidase (Homo sapiens) (UniProt P04062); assay: Glucocerebrosidase-p2 (AID 348; in the data active = potency below about 10 µM; also: potency is read from the fitted curve at half-maximal effect); conditions: purified GBA, blue fluorogenic substrate, 40 min
Chain of Lysosomal acid glucosylceramidase (Homo sapiens) (P04062 whole entry, looked up): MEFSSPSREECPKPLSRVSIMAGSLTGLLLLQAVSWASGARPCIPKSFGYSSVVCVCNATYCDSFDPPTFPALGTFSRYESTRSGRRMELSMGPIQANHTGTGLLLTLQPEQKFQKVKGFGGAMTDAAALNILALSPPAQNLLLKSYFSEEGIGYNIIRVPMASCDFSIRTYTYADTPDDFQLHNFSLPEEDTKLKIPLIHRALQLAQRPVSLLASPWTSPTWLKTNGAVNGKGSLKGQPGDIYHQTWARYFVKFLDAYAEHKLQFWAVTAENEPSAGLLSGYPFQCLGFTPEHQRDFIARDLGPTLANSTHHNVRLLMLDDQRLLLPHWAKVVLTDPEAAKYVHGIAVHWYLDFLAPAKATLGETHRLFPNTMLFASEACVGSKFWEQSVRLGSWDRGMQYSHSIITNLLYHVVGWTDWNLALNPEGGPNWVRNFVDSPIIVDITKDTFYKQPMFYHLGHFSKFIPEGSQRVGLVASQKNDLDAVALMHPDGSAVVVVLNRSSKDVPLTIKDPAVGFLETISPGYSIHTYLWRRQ
Method in brief: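 Compounds titrated from 0.6 nM upwards against 0.2 nM enzyme in pH 5.9 citric acid/KH2PO4, taurocholate, tween-20; blue fluorogenic substrate 80 uM, 40 min room temperature, stopped and read Ex 365/Em 440 for AC50.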

[2] = target: Cytochrome P450 1A2 (Homo sapiens) (UniProt P05177); assay: p450-cyp1a2 (AID 410; calls by dose curve; also: potency is read from the fitted curve at half-maximal effect); conditions: recombinant CYP1A2, luciferin-ME demethylation, luminescence; series mostly up to 57 µM
Chain of Cytochrome P450 1A2 (Homo sapiens) (P05177 whole entry, looked up): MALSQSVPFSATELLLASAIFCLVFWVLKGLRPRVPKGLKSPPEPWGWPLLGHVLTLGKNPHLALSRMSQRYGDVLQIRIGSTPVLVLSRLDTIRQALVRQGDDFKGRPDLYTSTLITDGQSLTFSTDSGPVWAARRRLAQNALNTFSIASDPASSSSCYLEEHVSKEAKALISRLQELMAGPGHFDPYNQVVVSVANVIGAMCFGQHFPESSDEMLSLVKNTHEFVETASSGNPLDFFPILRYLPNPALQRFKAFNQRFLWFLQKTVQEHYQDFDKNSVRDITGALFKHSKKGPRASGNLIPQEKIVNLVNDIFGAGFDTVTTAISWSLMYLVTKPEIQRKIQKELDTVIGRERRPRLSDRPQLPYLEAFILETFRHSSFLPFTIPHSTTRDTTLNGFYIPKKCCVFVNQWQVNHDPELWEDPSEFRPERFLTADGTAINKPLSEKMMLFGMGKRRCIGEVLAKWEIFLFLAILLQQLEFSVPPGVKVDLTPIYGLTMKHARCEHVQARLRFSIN
Method in brief: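 20nM CYP1A2 with 100uM Luciferin-ME (at Km) in 100mM KPO4; compound preincubated 10 min, NADPH regeneration added, 60 min at room temperature. Luciferin quantified by luminescence after detection reagent; normalized to 57 uM furafylline.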

[3] = NFAT Signaling Pathway (AID 444; active = well fitted curve in either direction with a large enough effect, not every such curve was filed as active;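 also: carbachol stimulus at about its EC50 of 1 µM final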); conditions: Jurkat NFAT-bla M1, carbachol, beta-lactamase ratio, 5 h; at 7.69 µM (top of the series) unless noted
Method in brief: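 Jurkat cells with NFAT-driven β-lactamase reporter and co-expressed M1 receptor, stimulated with carbachol (final 1 uM, ~EC50), compound titration, 5 h at 37 °C. CCF4 loaded 1 h at RT; 460/530 nm ratio gave %activity and AC50.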

[4] = target: Glucocorticoid receptor (Homo sapiens) (UniProt P04150); assay: GR-GFP Redistribution (AID 450;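 active = compounds whose dose series gives a full or clear partial fitted curve of increased nuclear translocation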; also: potency is read from the fitted curve at half-maximal effect); conditions: U2OS GR-GFP nuclear translocation, laser cytometry, 2 h
Chain of Glucocorticoid receptor (Homo sapiens) (P04150 whole entry, looked up, the tested form may be a part): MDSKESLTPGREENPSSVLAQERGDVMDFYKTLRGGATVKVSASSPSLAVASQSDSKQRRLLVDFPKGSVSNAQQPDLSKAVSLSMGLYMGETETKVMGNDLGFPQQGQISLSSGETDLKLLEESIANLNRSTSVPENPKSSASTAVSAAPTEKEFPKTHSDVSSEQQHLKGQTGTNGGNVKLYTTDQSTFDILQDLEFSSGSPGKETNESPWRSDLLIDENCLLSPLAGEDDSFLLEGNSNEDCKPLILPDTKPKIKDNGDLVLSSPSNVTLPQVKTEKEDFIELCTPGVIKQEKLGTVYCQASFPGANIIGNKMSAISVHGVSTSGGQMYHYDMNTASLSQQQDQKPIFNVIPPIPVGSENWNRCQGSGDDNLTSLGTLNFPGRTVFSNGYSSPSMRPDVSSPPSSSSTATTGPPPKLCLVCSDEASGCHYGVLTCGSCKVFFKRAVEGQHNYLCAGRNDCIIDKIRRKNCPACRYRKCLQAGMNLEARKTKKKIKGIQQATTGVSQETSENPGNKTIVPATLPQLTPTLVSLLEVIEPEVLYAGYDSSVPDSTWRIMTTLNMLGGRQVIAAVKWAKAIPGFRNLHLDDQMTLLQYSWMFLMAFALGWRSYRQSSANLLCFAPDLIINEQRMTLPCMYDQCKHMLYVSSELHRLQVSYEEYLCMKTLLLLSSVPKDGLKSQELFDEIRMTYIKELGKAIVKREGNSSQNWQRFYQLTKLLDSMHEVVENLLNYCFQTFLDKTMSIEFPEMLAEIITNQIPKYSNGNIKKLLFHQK

[5] = target: Glucocorticoid receptor (Homo sapiens) (UniProt P04150); assay: GR-EFC Redistribution (AID 451; calls by dose curve; also: potency is read from the fitted curve at half-maximal effect); conditions: CHO-K1 GR-EFC translocation, beta-gal luminescence, 2 h
Method in brief: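 CHO-K1 cells expressing nuclear EA and GR-ED fragments of b-gal; compounds titrated up to 46 uM final, 2 h at 37 C. GR nuclear translocation read as complemented b-gal luminescence after 1 h RT detection.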

[6] = target: 3',5'-cyclic-AMP phosphodiesterase 4B (Homo sapiens) (UniProt Q07343); assay: qHTS Assay for Inhibitors of PDE-IV (AID 607; active = well fitted activation curve with a large enough effect in the main read-out, with a control signal flat, not every such curve was filed as active); conditions: HEK293 ACTOne CNG channel cells, membrane potential fluorescence; series mostly up to 22.9 µM
Chain of 3',5'-cyclic-AMP phosphodiesterase 4B (Homo sapiens) (Q07343 whole entry, looked up): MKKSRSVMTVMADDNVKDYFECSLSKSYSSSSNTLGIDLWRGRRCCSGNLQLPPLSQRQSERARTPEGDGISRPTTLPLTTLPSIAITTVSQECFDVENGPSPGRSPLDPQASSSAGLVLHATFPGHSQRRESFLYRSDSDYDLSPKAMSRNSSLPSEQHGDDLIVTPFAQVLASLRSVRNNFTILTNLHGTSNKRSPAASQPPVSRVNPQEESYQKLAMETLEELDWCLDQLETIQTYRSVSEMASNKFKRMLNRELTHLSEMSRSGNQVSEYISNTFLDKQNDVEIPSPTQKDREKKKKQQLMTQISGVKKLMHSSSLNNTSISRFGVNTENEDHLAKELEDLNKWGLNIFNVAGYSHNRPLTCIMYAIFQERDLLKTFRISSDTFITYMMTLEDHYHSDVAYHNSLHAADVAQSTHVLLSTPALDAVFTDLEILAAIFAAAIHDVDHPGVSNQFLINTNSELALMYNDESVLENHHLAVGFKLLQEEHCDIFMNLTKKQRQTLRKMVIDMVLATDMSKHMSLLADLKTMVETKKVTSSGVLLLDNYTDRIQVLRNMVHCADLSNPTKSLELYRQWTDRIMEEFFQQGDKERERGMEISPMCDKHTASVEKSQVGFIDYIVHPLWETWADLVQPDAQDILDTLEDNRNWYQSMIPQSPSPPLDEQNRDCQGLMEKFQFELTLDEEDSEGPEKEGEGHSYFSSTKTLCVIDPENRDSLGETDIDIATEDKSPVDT
Method in brief: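 The readout is membrane depolarisation from a cAMP-sensing CNG channel, detected with a potential dye at ex 535/em 590. Cells were HEK293-derived (endogenous PDE-IV) at 1000 cells/well, titrated up to 22.9 uM final.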

[7] = qHTS Assay for Identification of Small Molecule Agonists for Hypoxia Response Element Signaling Pathway (AID 914; active = well fitted activation curve with a large enough effect in the signal ratio, with a control signal flat, not every such curve was filed as active; the % refers to the signal ratio; also: potency is read from the fitted curve at half-maximal effect); conditions: ME-180 HRE-bla reporter, beta-lactamase ratio, CoCl2, 17 h; activation: hits give high values
Method in brief: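 Cells were plated overnight, pin-dosed with compound in a titration series, co-stimulated with EC50 CoCl2 and incubated 17 hours at 37 degrees Celsius. CCF4 substrate was then loaded, and AC50 values came from the 460nm/530nm ratio.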

[8] = target: Dual specificity protein kinase CLK4 (Homo sapiens) (UniProt Q9HAZ1); assay: qHTS Assay for Inhibitors of CDC-like Kinase 4 (Kinase-Glo Assay) (AID 1770); conditions: recombinant Clk4, Kinase-Glo ATP depletion luminescence; series mostly up to 66.7 µM; also: nearly all actives have a fitted effect of over 65% in size; also: potency is read from the fitted curve at half-maximal effect
Chain of Dual specificity protein kinase CLK4 (Homo sapiens) (Q9HAZ1 whole entry, looked up): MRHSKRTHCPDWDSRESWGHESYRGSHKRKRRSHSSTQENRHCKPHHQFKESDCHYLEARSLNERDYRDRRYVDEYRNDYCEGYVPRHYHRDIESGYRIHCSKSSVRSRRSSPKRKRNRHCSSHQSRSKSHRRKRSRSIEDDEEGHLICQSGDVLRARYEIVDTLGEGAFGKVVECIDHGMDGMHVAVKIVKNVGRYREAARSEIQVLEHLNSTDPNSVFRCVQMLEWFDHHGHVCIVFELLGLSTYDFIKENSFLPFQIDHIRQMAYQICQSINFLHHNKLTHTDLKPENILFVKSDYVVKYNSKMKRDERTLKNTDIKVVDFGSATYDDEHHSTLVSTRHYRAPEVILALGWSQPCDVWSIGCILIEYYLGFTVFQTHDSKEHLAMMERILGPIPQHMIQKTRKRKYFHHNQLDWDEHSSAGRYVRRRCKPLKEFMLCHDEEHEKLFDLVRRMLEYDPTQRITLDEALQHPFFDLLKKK
Method in brief: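 Inhibition was judged from remaining ATP, measured by Ultra-Glo luciferase bioluminescence after Clk4 (25 nM) had acted on RS peptide at 1 uM ATP for 4.5 hours, room temperature.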

[9] = target: Dual specificity protein kinase CLK4 (Homo sapiens) (UniProt Q9HAZ1); assay: qHTS Assay for Inhibitors of CDC-like Kinase 4 (ADP-Glo Assay) (AID 1771); conditions: recombinant CLK4, ADP-Glo luminescence; series mostly up to 80 µM; also: nearly all actives have a fitted effect of over 70% in size; also: potency is read from the fitted curve at half-maximal effect
Method in brief: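 25 nM Clk4 with 100 uM RS repeat peptide and 1 uM ATP (final) in buffer with 2 mM MgCl2, 0.5 mM EGTA, 2.5 mM DTT, 0.01% Triton X-100; 1 h at room temperature; ADP-Glo luminescence for ADP formed.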

[10] = target: Dual specificity protein kinase CLK4 (Homo sapiens) (UniProt Q9HAZ1); assay: qHTS Assay for Inhibitors of CDC-like Kinase 4 (ADP-FP Assay) (AID 1795); conditions: Transcreener ADP fluorescence polarization; series mostly up to 50 µM; also: nearly all actives have a fitted effect of over 60% in size; also: potency is read from the fitted curve at half-maximal effect;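 as to activity change, negative = inhibition: recombinant human CLK4 phosphorylating RS repeat peptide at 1 µM ATP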
Method in brief: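 Inhibition of ADP formation by 6.25 nM Clk4 is measured using 1 uM ATP and 100 uM RS repeat peptide over one hour. Produced ADP displaces a fluorescent tracer from antibody, lowering polarization.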

[11] = target: Ubiquitin carboxyl-terminal hydrolase 1 (Homo sapiens) (UniProt O94782); assay: Inhibitors of USP1/UAF1: Pilot qHTS (AID 504865); conditions: purified USP1/UAF1, Ub-rhodamine cleavage fluorescence; series mostly up to 54.9 µM;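 also: rhodamine fluorescence freed from ubiquitin-rhodamine substrate followed over time; top concentration of the series differs between compounds; nearly all actives have a fitted effect of over 35% in size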
Chain of Ubiquitin carboxyl-terminal hydrolase 1 (Homo sapiens) (O94782 whole entry, looked up): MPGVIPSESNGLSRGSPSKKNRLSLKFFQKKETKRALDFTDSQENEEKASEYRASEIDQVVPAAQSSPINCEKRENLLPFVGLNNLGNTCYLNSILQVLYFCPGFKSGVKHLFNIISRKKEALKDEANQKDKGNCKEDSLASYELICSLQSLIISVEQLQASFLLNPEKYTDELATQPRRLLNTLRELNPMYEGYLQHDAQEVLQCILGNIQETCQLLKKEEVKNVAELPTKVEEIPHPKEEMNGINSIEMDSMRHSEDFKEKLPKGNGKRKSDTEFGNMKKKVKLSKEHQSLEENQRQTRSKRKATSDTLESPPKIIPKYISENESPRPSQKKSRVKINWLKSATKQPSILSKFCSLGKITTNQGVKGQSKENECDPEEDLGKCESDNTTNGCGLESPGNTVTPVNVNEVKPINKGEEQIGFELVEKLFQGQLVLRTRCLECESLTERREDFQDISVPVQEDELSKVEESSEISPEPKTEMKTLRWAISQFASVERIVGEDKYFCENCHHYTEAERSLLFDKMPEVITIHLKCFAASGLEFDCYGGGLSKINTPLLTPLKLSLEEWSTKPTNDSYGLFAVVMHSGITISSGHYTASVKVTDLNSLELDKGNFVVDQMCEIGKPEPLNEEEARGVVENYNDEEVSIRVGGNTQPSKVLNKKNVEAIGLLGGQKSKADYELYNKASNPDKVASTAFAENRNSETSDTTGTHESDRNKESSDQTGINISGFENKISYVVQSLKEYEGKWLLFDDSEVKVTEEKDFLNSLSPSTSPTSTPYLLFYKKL
Method in brief: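 Kinetic fluorescence assay: 1nM USP1/UAF1, 15 min compound preincubation, then 150nM Ub-Rho; 480/540 nm.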

[12] = Primary qHTS for small molecule stabilizers of the endoplasmic reticulum resident proteome: Secreted ER Calcium Modulated Protein (SERCaMP) assay (AID 1508630); conditions: SH-SY5Y GLuc-SERCaMP (Gaussia luciferase released on ER calcium loss) secretion, thapsigargin, luminescence; series mostly up to 38.4 µM
Method in brief: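 GLuc-SERCaMP-expressing SH-SY5Y cells, pretreated 16 h with compound, are challenged with thapsigargin to empty ER calcium stores; after 4 h, coelenterazine is added directly to the medium and luminescence is imaged.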

[13] = AP1 Signaling Pathway (AID 357; active = well fitted curve in either direction with a large enough effect, not every such curve was filed as active;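 also: ME-180 reporter cells stimulated with EGF at its EC50 level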); conditions: ME-180 AP-1-bla reporter, EGF-induced, beta-lactamase ratio, 5 h; at 7.69 µM (top of the series) unless noted
Method in brief: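 Titration-series screen for positive or negative modulators of EC50 EGF-induced signaling in ME-180 cells carrying an AP-1-driven beta-lactamase reporter. After 5 hours at 37 degrees Celsius, CCF4 460nm/530nm emission ratio gave %Activity; AC50 values derived.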

[14] = Stat Signaling Pathway (AID 446; active = well fitted curve in either direction with a large enough effect, not every such curve was filed as active;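 also: ME-180 cervical cancer cells given 40 pM IL-6 alongside compound; SIE-controlled beta-lactamase reporter measured as 460/530 nm FRET emission ratio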); conditions: ME-180 SIE beta-lactamase reporter, IL-6 stimulated, 5 h; at 7.69 µM (top of the series) unless noted
Method in brief: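 Screening format detects activators and inhibitors alike: ME-180 SIE-bla cells stimulated at 40 pM IL-6 for 5 hrs with compound, then dual-emission beta-lactamase read at 405 nm excitation.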

[15] = target: Mitogen-activated protein kinase 10 (Mus musculus) (UniProt Q61831); assay: JNK3 AlphaScreen Assay (AID 530; active = well fitted curve in either direction with a large enough effect, not every such curve was filed as active;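 also: kinase came from lysate of stimulated human HepG2 cells; signal reports phosphorylation of biotinylated GST-cJun 1-79 at Ser73 with 10 µM ATP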); conditions: JNK3 lysate, c-Jun phosphorylation; series mostly up to 57.1 µM
Method in brief: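 Pre-activated (IL-1β/TNFα) JNK3 in HepG2 lysates phosphorylates biotin-GST-cJun(1-79), 10 uM ATP; anti-phospho-cJun(Ser73) AlphaScreen read at room temperature, pH 7.6 Tris buffer. Compounds pre-incubated 15 min as titrations.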

[16] = target: Cytochrome P450 3A4 (Homo sapiens) (UniProt P08684); assay: qHTS Assay for Activators of Cytochrome P450 3A4 (AID 885); conditions: recombinant CYP3A4, Luciferin-PPXE luminescence, 60 min; series mostly up to 57.1 µM; also: nearly all actives have a fitted effect of over 65% in size
Chain of Cytochrome P450 3A4 (Homo sapiens) (P08684 whole entry, looked up): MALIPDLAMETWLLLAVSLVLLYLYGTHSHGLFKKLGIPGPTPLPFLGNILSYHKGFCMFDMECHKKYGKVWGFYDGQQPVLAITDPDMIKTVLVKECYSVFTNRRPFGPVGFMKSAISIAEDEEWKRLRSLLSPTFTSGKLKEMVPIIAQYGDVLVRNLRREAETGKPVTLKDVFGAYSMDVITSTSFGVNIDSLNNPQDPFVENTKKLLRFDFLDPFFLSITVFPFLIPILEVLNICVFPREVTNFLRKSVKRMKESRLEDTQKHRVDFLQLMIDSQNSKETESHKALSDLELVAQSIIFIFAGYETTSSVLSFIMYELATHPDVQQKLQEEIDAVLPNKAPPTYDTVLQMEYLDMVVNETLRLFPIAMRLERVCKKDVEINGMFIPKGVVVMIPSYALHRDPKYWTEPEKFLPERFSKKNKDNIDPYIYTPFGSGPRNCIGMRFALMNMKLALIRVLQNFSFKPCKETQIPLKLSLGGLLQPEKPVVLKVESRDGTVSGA
Method in brief: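 Steps: enzyme/substrate mix dispensed; compound added, 10 min RT; NADPH regeneration solution added, 60 min RT; luciferin detection buffer stops reaction; 20 min later luminescence measured.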

[17] = target: Cytochrome P450 2C19 (Homo sapiens) (UniProt P33261); assay: qHTS Assay for Inhibitors and Substrates of Cytochrome P450 2C19 (AID 899); conditions: recombinant CYP2C19, luciferin-H EGE luminescence; series mostly up to 57.1 µM; also: potency is read from the fitted curve at half-maximal effect; nearly all actives have a fitted effect of over 60% in size
Chain of Cytochrome P450 2C19 (Homo sapiens) (P33261 whole entry, looked up): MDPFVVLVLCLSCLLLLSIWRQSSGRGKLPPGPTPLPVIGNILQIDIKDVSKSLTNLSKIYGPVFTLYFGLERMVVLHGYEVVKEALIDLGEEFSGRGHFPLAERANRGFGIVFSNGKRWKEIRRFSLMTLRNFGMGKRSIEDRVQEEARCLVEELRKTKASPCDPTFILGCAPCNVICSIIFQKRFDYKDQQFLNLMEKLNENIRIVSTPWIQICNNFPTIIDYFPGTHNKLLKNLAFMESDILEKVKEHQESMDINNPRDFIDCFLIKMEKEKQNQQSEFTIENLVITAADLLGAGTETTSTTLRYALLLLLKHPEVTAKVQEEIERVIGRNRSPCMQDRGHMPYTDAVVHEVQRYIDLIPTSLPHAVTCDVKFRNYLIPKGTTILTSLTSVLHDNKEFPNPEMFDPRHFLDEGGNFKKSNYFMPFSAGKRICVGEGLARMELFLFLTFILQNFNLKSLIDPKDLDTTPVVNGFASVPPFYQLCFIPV
Method in brief: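 Luminescent read-out of luciferin formed from Luciferin-H EGE (10uM, equal to KM). Enzyme 5nM in 50mM KPO4; compound added, 10 min at 37C, then NADPH regenerating system for 60 min at 37C. Full inhibition defined by 57uM ketoconazole.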

[18] = target: Cytochrome P450 3A4 (Homo sapiens) (UniProt P08684); assay: qHTS Assay for Inhibitors and Substrates of Cytochrome P450 3A4 (AID 884); conditions: recombinant CYP3A4, Luciferin-PPXE luminescence; series mostly up to 57.1 µM; also: potency is read from the fitted curve at half-maximal effect; nearly all actives have a fitted effect of over 50% in size
Method in brief: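 20 nM human CYP3A4 with 25 uM Luciferin-PPXE (at KM) in 200 mM KPO4, preincubated 10 min with compound; NADPH regeneration started a 60 min RT reaction. Luciferin detected by luminescence, normalized to 57 uM ketoconazole as full inhibition.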

| SMILES | Potency [1] [µM] | Potency [2] | activity change, negative = inhibition [3] | Potency [4] [µM] | Potency [5] [µM] | Potency [6] | Potency [7] | Potency [8] | Potency [9] | Potency [10] | Potency [11] | outcome [12] | activity change, negative = inhibition [13] [%] | activity, negative = inhibition [14] | Potency [15] | Potency [16] | Potency [17] | Potency [18] |
| --- | --- | --- | --- | --- | --- | --- | --- | --- | --- | --- | --- | --- | --- | --- | --- | --- | --- | --- |
| CN(C)c1ncc2nc(-c3ccc(F)cc3)c(=O)n(CCc3ccccc3)c2n1 | > 11.4 | 2.51 µM (active) | 162% [activator] (active) | > 9.22 | > 46 | inactive | 1 µM (active) | inactive | inactive | inactive | inactive | inactive | – | – | – | – | – | – |
| FC(F)(F)c1ccccc1-c1nccc(NCCN2CCOCC2)n1 | > 11.4 | – | – | > 46 | > 46 | inactive | – | inactive | inactive | inactive | inactive | inactive | 27.9 | -13.3% | inactive | inactive | – | – |
| COCCn1c(=O)c(-c2ccc(OC)cc2)nc2cnc(OCc3ccccc3)nc21 | > 11.4 | – | – | > 9.22 | > 46 | – | – | inactive | inactive | inactive | inactive | inactive | -11.8 | 7.46% | inactive | inactive | – | – |
| CN(C)c1ncnc2ccc(-c3ccc4c(c3)OCO4)cc12 | > 11.4 | – | -4.71% | > 46 | > 46 | inactive | – | 0.199 µM (active) | 0.158 µM (active) | 0.1 µM (active) | inactive | inactive | – | 1.73% | inactive | – | – | – |
| O=c1c(CCc2ccccc2)nc2cncnc2n1Cc1ccccc1Cl | > 11.4 | 12.6 µM (active) | -6.53% | > 46 | > 46 | – | – | inactive | inactive | inactive | inactive | inactive | – | -12.1% | inactive | inactive | 5.01 µM (active) | – |
| O=c1c(-c2ccc(F)cc2)nc2cnc(N3CCOCC3)nc2n1Cc1ccc(F)cc1 | > 11.4 | 20 µM (active) | – | > 9.22 | > 46 | inactive | 0.398 µM (active) | inactive | inactive | inactive | inactive | inactive | – | 105% [activator] (active) | inactive | – | – | – |
| c1cncc(-c2cncnc2NCc2cccs2)c1 | > 11.4 | 0.316 µM (active) | 23.6% | > 46 | > 46 | inactive | – | inactive | inactive | inactive | inactive | inactive | – | -4.79% | inactive | inactive | – | 2 µM (active) |
